An excerpt weighted towards active compounds, which were near 6.2% of everything screened.
KinaseGlo FLuc: counter-screen: inhibitors of Kinase-Glo firefly luciferase; Q27757; Kinase-Glo luciferase, ATP luminescence, 8 min; Potency, µM (highest dose often 38.3 µM), without a hit: top-dose activity change, negative = inhibition, actives largely listed as inhibitors; hit rate 0.28% among 200,000; AID 1379; further: nearly all actives have a fitted effect of over 60% in size
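Compounds were added to a substrate mix at pH 7.2 (50 mM imidazole, 10 uM ATP, within the enzyme's linear range), followed by Kinase-Glo detection reagent; luminescence was measured after 8 minutes at ambient temperature.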
RORg inh: blocks mouse ROR gamma transcriptional activity. P51450. Drosophila S2 Gal4-RORgamma UAS-luciferase reporter, 20 h. Potency, µM (doses to about 53.6 µM), without a hit: top-dose activity change, negative = inhibition, hits mostly inhibitors. hit rate 5.4% among 310,000; further: nearly all actives have a fitted effect of over 60% in size
Target sequence (P51450 whole entry, looked up, the tested form may be a part): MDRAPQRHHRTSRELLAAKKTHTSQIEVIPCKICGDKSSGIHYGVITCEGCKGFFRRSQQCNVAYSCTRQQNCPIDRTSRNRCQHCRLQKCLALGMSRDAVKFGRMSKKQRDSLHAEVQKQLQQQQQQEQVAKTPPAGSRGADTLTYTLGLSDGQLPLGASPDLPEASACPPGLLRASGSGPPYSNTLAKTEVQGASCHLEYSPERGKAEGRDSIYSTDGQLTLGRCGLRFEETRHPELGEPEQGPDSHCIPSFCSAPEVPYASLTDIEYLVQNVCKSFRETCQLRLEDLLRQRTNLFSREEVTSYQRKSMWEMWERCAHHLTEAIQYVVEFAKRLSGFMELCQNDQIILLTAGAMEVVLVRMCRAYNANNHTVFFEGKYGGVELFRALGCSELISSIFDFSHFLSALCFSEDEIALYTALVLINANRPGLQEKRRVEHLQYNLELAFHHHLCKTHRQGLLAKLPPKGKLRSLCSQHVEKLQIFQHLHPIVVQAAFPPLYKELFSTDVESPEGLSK
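Stable Schneider cell line, Gal4 DNA-binding domain fused to ROR gamma, UAS-luciferase. Cmpd 1 hr RT → CuSO4 700 uM final → 20 hr RT → luciferase reagent 10 min → luminescence.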
VP16 counter: Gal4-VP16 reporter inhibition counter-screen; Drosophila S2 Gal4-VP16 UAS-luciferase, luminescence, 20 h; Potency, µM (top dose mostly 53.6 µM), without a hit: at the top dose activity, negative = inhibition, usual class: inhibitors; hit rate 3.5% among 310,000; AID 2546;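 further: Gal4-VP16 expression switched on by copper sulfate through the metallothionein promoter; nearly all actives have a fitted effect of over 50% in size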
* marks the source's active call; other numbers are inactive results; ? = inconclusive; · = not tested or not shown; [ ] = dose if it differs, or a comment. The call rests on the fitted dose curve; in most records, active means well fitted curve in the direction sought with a large enough effect; inconclusive means small, poorly fitted or top-dose-only effect, or another doubt; inactive means no such curve, though single readings can be large; an effect the other way counts as inactive or inconclusive. On the % scale 0 is the no-effect control and ±100 the full control effect; potency means the concentration at half of the fitted maximal effect.

SMILES	KinaseGlo FLuc	RORg inh	VP16 counter
O=c1c(C/C=C/c2ccccc2)c(O)ccn1Cc1ccc(Cl)cc1Cl	4%	44%	-11%
S=c1[nH]nc(Cn2cnc3ccccc32)n1-c1ccccc1Cl	·	18%	-6%
Cc1ccc(SCc2c(C(=O)N/N=C/c3ccccc3)nnn2-c2nonc2N)cc1	·	-44%	-5%
CC(=O)C1=C(C)NC(SCC(=O)c2ccc(Cl)c(Cl)c2)=C(C#N)C1c1ccco1 (stereo not given)	3%	?	-63%
CCc1nnc(NC(=O)CN2CCN(Cc3cccc(F)c3)CC2)s1	·	10%	4%
COc1ccc(CNc2ncnc3ccc(-c4cccc(NS(C)(=O)=O)c4)cc23)c(OC)c1	·	?	13%
O=C(CCn1c(=S)[nH]c2ccccc2c1=O)NCCc1ccccc1	4%	-14%	9%
NCCCC[C@H](NC(=O)[C@H](CCCN=C(N)N)NC(=O)[C@H](CO)NC(=O)[C@H](CCCN=C(N)N)NC(=O)[C@@H](N)Cc1ccc(O)cc1)C(=O)N[C@@H](Cc1ccc(O)cc1)C(=O)N[C@@H](CO)C(=O)N[C@@H](CO)C(=O)N[C@@H](Cc1c[nH]c2ccccc12)C(=O)N[C@@H](Cc1ccc(O)cc1)C(=O)O	·	-19%	4%
C=CCn1c(SCC(=O)Nc2c(C)n(C)n(-c3ccccc3)c2=O)nc2sc(C)c(-c3ccccc3)c2c1=O	2%	41%	-6%
CCOC(=O)CCN1C(=O)[C@H]2[C@H]3[C@H](O)[C@H](O)C/C(=N/OCc4ccccc4)[C@@H]3CC[C@@H]2C1=O	·	6%[10 µM]	4%[10 µM]
CC(C)Cc1nn2c(N)c(/C=C3\C=Nc4ccccc43)c(=O)nc2s1	0%	?	-3%
CC1(CCc2ccccc2)NC(=S)N(c2ccccc2)N1 (stereo not given)	0%	?	20µM*
Cc1cc2nc(N)sc2cc1C	-23%	?	-6%
C(=N\N1CCN(C2c3ccccc3-c3ccccc32)CC1)/c1cccnc1	-3%	-28%	?
CCNC(=O)Cn1cc(C#N)c2ccccc21	-6%	-22%	-5%
O=C(COc1ccccc1)NC1=NCCS1	-24%	-20%	11%
C/C(=N\N1C(=O)c2ccccc2NC1c1ccco1)c1ccccc1O (stereo not given)	1%	0.35µM*	2.2µM*
O=C(Nc1ccccn1)c1cc2ccccc2o1	8.9µM*	4µM*	6.3µM*
CCNC(=S)Nc1cc(-c2ccc(Cl)cc2)[nH]n1	-1%	6.3µM*	11µM*
C/C(=N/NC(=O)c1ccoc1C)C12CC3CC(CC(C3)C1)C2	2%	-26%	26%
Cc1ccc(NC(=S)N/N=C2/CCCCc3ccccc32)cc1	·	3.5µM*	-24%
Cc1ccc(-c2n[nH]c(=S)n2/N=C/c2cccn2C)cc1	0%	3.2µM*	11µM*
O=S(=O)(Nc1ccc(O)c2ccccc12)c1ccc(Br)cc1	·	-36%	-20%
O=C(Nc1nccs1)C1CCN(S(=O)(=O)c2c(Cl)cccc2Cl)CC1	0%	8.9µM*	9%
CC(C)C(=O)Nc1cccc(NC(=S)NC(=O)c2ccc3c(c2)OCO3)c1	·	26%	4%
SMILES	KinaseGlo FLuc	RORg inh	VP16 counter
O=C(/C=C/c1c(C(=O)O)[nH]c2cc(Cl)cc(Cl)c12)Nc1ccccc1	1%	-12%	-7%
Oc1ccc(/C=N/NC(=S)Nc2cccnc2)c(O)c1	1%	-36%	?
Cc1ccc(S(=O)(=O)CC(c2ccccc2)N2CCCCC2)cc1 (stereo not given)	2%	-3%	-10%
Cc1ccsc1/C=N/Nc1ncc(Cl)cc1Cl	-10%	7.1µM*	5µM*
COc1ccc(C(=O)NCCSc2ccccc2)cc1	-9%	11µM*	?
COC(=O)c1ccc(C(=O)NC2CCSc3ccccc32)cc1 (stereo not given)	·	0%	3%
CSCCC(NC(=O)/C(=C/c1ccc(F)cc1)NC(C)=O)C(=O)O (stereo not given)	3%	35%	-7%
CCOC(=O)c1c(C)c(-c2ccccc2)n(CC(=O)NCCC(C)C)c1C	5%	-7%	4%
CC1CC(C)(C)NC(=S)N1CCCC(=O)Nc1ccc(F)cc1 (stereo not given)	4%	13µM*	?
CC(C)(C)CC(C)(C)c1ccc(O)c(-n2nc3ccccc3n2)c1	·	-8%	-5%
O=C(NNc1nc2c(F)cccc2s1)c1ccc(F)cc1	0%	?	-29%
C=C1c2ccccc2O[C@H](C(=O)OCC)[C@@H]1C1CCCCC1 (tested in a mixture with another compound)	-9%[39.9 µM]	8%	0%
CCCCSc1nnc(-c2ccccc2)c2ccccc12	·	70%	13µM*
O=C(N[C@@H](Cc1ccccc1)C(=O)OCc1ccccc1)c1nc[nH]c1C(=O)NC(c1ccccc1)c1ccccc1	·	3.5µM*	5.6µM*
CCc1ccc(NC(=O)Nc2ccsc2C(=O)OC)cc1	·	8.9µM*	?
COC(=O)C1=C(C)NC(C)=C(C(=O)OC)C1c1ccc2ccccc2n1	-2%	-9%	9%
CCNC(=S)N1CCc2ccccc2C1	-1%	-28%	18%
O=C(Nc1ccc(Cl)cc1Cl)NC1CCCC1	-3%	14%	5%
COCCn1c(C)cc(C(=O)COC(=O)c2ccc([N+](=O)[O-])o2)c1C	0%	13µM*	-1%
COC(=O)[C@H](Cc1ccccc1)NC(=O)O[C@H]1C(=O)c2ccc(OC)cc2O[C@@H]1c1ccc2c(c1)OCO2	0%	?	-7%
Cn1nccc1NC(=O)Nc1cccc(Cl)c1	·	15%	-8%
CCOC(=O)c1cnc2c(C)cccc2c1NCCCN1CCOCC1	·	-22%	-11%
Cc1[nH]c(=O)[nH]c(=O)c1S(=O)(=O)Nc1ccc(F)cc1F	·	0%	-6%
O=C(Cc1ccsc1)NNC(=O)c1cccc(Cl)c1	·	-7%	3%
CCOC(=O)C(CCCOc1ccc(C(C)CC)cc1)C(=O)OCC (stereo not given)	-1%	2.8µM*	?
SMILES	KinaseGlo FLuc	RORg inh	VP16 counter
CCC(C)C(NS(=O)(=O)c1ccc(C)cc1)C(=O)NCCCN1CCOCC1 (stereo not given)	·	-4%	-3%
Cc1ccc(NC(=S)Nc2ccc3[nH]c(=O)[nH]c3c2)cc1	·	10µM*	-23%
CCn1c(SCC(=O)NCc2ccccc2)nnc1-c1c[nH]c2ccccc12	-4%	?	-2%
CCc1nc2ccccc2n1Cc1ccccc1F	-2%	10µM*	-20%[10 µM]
CSc1cccc(NC(=O)NCc2cccc(CNC(=O)Nc3cccc(SC)c3)c2)c1	·	?	0%
CCOC(=O)Cn1nc(C)c(NC(=O)CCc2ccc(OC)cc2)c1C	1%	-1%	-7%
Cc1csc(=N)n1-c1ccc(Cl)cc1	-1%	?	11µM*
